Each structure is given as a SMILES string. Results filed as inconclusive are left out. Where a call stands in place of a potency, no number is given. Active and inactive are the calls of the source. Calls come from the whole dose curve; as a rule, active = well fitted inhibition curve with a large enough effect; inconclusive = small, poorly fitted or top-dose-only effect; inactive = no such curve, though single readings can be large or run the other way.

The target in this assay is Tumor susceptibility gene 101 protein (Homo sapiens) (UniProt Q99816). Put plainly: qHTS Assay for Iinhibitors of HIV-1 Budding by Blocking the Interaction of PTAP/TSG101: Hit Validation in TR assay. The following applies: Tsg101 binding domain + Texas Red-labeled PTAP peptide, fluorescence polarization, 20 min; series mostly up to 57.5 µM. The essentials: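 Texas Red-PTAP peptide (50 nM) binding to Tsg101 binding domain (10 uM), both final, in pH 7.5 HEPES buffer, read as polarization after 20 min at room temperature; compounds pinned before peptide addition.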
Chain of Tumor susceptibility gene 101 protein (Homo sapiens) (Q99816 whole entry, looked up, the tested form may be a part): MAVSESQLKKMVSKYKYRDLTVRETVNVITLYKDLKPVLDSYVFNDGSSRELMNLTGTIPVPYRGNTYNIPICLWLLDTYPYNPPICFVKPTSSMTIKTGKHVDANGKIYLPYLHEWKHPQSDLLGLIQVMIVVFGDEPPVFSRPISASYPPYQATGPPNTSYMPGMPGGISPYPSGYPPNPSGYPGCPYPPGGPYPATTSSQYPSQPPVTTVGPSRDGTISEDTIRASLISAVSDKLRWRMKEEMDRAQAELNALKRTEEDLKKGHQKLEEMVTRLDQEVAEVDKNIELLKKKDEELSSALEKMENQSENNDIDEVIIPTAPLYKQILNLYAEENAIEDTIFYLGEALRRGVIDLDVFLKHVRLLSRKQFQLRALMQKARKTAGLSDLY
Background: In qHTS, concentration-response curves come from the screen itself.
On to `CSC1=NSC2=NC(=O)/C(=C/c3coc4ccccc4c3=O)C(=N)N12`, for which the Potency result was “inactive”.

For `CC1=CC(=C(C#N)c2nc3ccccc3s2)C=C(C)N1c1ccc(F)cc1`, the Potency result was “inactive”.

In the case of `Cc1ccc(C2C3CN(C(C)C)CC=C3C(C#N)=C(N)C2(C#N)C#N)cc1` (centres undefined), the Potency result was “inactive”.

`Nc1ccc2nc3c(=O)n(C4CCCCC4)c(=O)[nH]c3nc2c1`: the Potency entry is “inactive”.

Regarding `N#C/C(=C\C=C\c1ccccc1)c1nc(-c2ccc3c(c2)OCO3)cs1`, the Potency entry is “inactive”.

In the case of `Cc1n[nH]c(C)c1N1C(=O)c2cccc3c(N4CCCCCC4)ccc(c23)C1=O`, the Potency result is “inactive”.

On to `Cc1nn(-c2ccccc2)c(N2CCCC2)c1/C=C1\N=C(c2ccc(F)cc2)OC1=O`, for which the Potency entry is “inactive”.

Regarding `CCN(CC)C(=O)Cn1c(=O)c2ccccc2n2c(=S)sc(-c3cccc(C)c3)c12`, the Potency entry was “inactive”.

For `Clc1ccc(C2=CC(c3ccco3)n3ncnc3N2)cc1` (centres undefined), the Potency result was “inactive”.

`CCOc1ccc(Cn2c3ccc(OC)cc3c3nc4ccccc4nc32)cc1`: the Potency entry is “inactive”.

With `Cc1cccc(N2C(=O)c3cccc4c(N)ccc(c34)C2=O)c1`, the Potency entry is “inactive”.

Regarding `O=C1/C(=C/c2ccco2)Oc2c1ccc(O)c2CN1CCCCC1`, the Potency entry was “inactive”.

For `C=CCOc1ccc(C2OC34CCCCC3C(C#N)(C#N)C2(C#N)C(=N)O4)cc1` (centres undefined), the Potency result was “inactive”.

As for `O=c1[nH]c(-[n+]2ccccc2)c(/C=N/NC([S-])=Nc2ccccc2)s1`, the Potency result is “inactive”.

Turning to `N#CC(C(=O)NC1CC1)c1nc2ccccc2nc1N1CCCC1` (centres undefined), the Potency result was “inactive”.

Consider `Nc1cccc2c(O)cc(S(=O)(=O)O)cc12`, for which the Potency entry was “inactive”.

For `CCC(=O)Nc1ccc(NC(=O)C23CC4CC(CC(C4)C2)C3)cn1`, the Potency result is “inactive”.

`O=C1Nc2ccc(Cl)cc2C12Nc1ccccc1-c1nnc(SCc3ccccc3F)nc1O2` (centres undefined): the Potency entry was “inactive”.

Take `Nc1cnccc1C(=O)O`: the Potency result is “inactive”.

In the case of `Cc1ccc(CNC(=O)C2CCCN(S(=O)(=O)c3c(C)[nH]c(=O)[nH]c3=O)C2)cc1` (centres undefined), the Potency result is “inactive”.

For `CSC1=NSC2=NC(=O)/C(=C\c3coc4ccccc4c3=O)C(=N)N12`, the Potency entry is “inactive”.

In the case of `CC(=O)Nc1ccc(N=Cc2c(O)ccc3ccccc23)cc1`, the Potency result is “inactive”.

With `COc1c([N+](=O)[O-])c(=O)n(-c2ccccc2)c2ccccc12`, the Potency entry was “inactive”.

For the compound `Cc1cc[n+](-c2[nH]c(=O)sc2/C=N/NC([S-])=Nc2ccccc2)cc1C`, the Potency entry was “inactive”.

For `CC1CCN(Cc2c(O)ccc3c2O/C(=C\c2ccco2)C3=O)CC1`, the Potency result was “inactive”.

`N#CC(C(=O)OC1CCCCC1)c1nc2ccccc2nc1N1CCOCC1` (centres undefined): the Potency entry is “inactive”.

As to `CCOC(=O)/C(C#N)=C\c1ccc(N2CCN(C/C=C/c3ccccc3)CC2)cc1`, the Potency entry is “inactive”.

As to `O=C(c1ccccc1)c1ccc(O)cc1O`, the Potency result was “inactive”.

Consider `COc1ccc(NC(=O)c2nc(-c3ccc(C)cc3)n3c2CCCCC3)cc1`, for which the Potency result is “inactive”.

For `CN1CCC2(CC1)C1CN(C)CC=C1C(C#N)=C(N)C2(C#N)C#N` (centres undefined), the Potency entry was “inactive”.

In the case of `CCn1cc(C=C2C(=O)c3ccccc3C2=O)c2ccccc21`, the Potency entry was “inactive”.

For the compound `CC(=O)Nc1ccc2nc3c(=O)[nH]c(=O)[nH]c3nc2c1`, the Potency entry is “inactive”.

For the compound `O=C1Nc2ccccc2/C1=C/c1cnc(-c2ccccc2)[nH]1`, the Potency result is “inactive”.

Take `O=[n+]1c2c(n([O-])c3cc(F)c(N4CCCC4)cc31)CCC2`: the Potency entry is “inactive”.

For `COc1cc(C2C=C(c3cccs3)Nc3ncnn32)cc(OC)c1OC` (centres undefined), the Potency entry is “inactive”.

Take `N=c1c(S(=O)(=O)c2ccc(Br)cc2)cc2c(=O)n3ccccc3nc2n1Cc1ccccc1`: the Potency entry is “inactive”.

As for `COC(=O)C[C@H]1c2cc(F)ccc2S(=O)(=O)N1c1ccccc1`, the Potency result was “inactive”.

`O=C(O)c1cc(O)c2c(c1)C(=O)c1cccc(O)c1C2=O`: the Potency entry is “inactive”.

`O=S(=O)([N-]c1nc2ccccc2nc1-[n+]1ccc(-c2ccncc2)cc1)c1ccccc1`: the Potency result is “inactive”.

These data come from PubChem BioAssay AID651599 (National Center for Advancing Translational Sciences (NCATS), 2012).
